# Screens from PubChem.
# RGS16-Gao = RGS16-Galphao interaction regulator (human); O15492+P09471; binding response (% of control), % at 10 µM; actives 0.38% (n = 220,000); bead-based flow cytometry RGS16-Galphao binding, fluorescence; actives lie on both sides;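 further: Galphao activated by GDP with aluminum fluoride before binding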
# Target sequence (O15492 whole entry, looked up): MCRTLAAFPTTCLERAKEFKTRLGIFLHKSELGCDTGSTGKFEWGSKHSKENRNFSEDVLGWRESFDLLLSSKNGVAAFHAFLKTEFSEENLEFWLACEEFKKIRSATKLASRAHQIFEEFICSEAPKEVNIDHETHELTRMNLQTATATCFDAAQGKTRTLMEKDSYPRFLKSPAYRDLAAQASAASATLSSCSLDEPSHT
# Target sequence (P09471 whole entry, looked up): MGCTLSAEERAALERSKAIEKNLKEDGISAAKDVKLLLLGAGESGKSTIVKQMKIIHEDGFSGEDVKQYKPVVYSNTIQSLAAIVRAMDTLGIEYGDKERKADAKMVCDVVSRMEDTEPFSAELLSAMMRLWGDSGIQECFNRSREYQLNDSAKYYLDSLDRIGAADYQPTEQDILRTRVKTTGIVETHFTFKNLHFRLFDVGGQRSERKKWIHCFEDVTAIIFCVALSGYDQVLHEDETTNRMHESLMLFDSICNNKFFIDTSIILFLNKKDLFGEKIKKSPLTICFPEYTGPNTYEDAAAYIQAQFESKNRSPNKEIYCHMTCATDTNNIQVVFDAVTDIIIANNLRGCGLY
# GSH fluor = GSH bead compound fluorescence profile | GSH beads flow cytometry, compound fluorescence 488/530 nm; hits give high values | fluorescence (KMESF) at 10 µM | actives 0.25% (n = 190,000) | AID 1776; in the data active means fluorescence above about 89;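 further: glutathione beads carrying GST-tagged Bcl family fusion proteins plus one bare bead set; values are compound well signal with DMSO vehicle wells as background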
# RGS7-Gao = modulates binding of RGS7 to human Galphao | actives 0.35% (n = 220,000) | binding response (% of control), % at 10 µM | P09471 | Multiplexed bead flow cytometry; actives lie on both sides; in the data active means binding response below about 49% or above about 150%; inconclusive means no clear call, values can overlap the other calls; inactive means in between;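 further: fluorescent Galphao held in activated GDP-AlF4 state binding bead-coupled RGS7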
# Target sequence (P09471 whole entry, looked up): as above
# RGS8-Gao = modulates binding of RGS8 to human Galphao | multiplexed bead flow cytometry; actives lie on both sides | response (percent of control binding), % at 10 µM | actives 0.34% (n = 220,000) | AID 1423; in the data active means response below about 60% or above about 140%; inactive means in between;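 further: Galphao activated as the GDP aluminium fluoride complex binding bead-coupled RGS8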
# RGS4-Gao reg = human RGS4-Galphao interaction regulation; P09471; Multiplexed bead flow cytometry, RGS4-Galphao binding; actives lie on both sides; binding response (% of control), % at 10 µM; actives 0.33% (n = 220,000); AID 1415; in the data active means binding response below about 49% or above about 150%; inactive means in between;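 further: fluorescent Galphao activated with aluminum fluoride binding bead-coupled RGS4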
# Avidin fluor = compound fluoresces at 488/530 nm on avidin beads. actives 0.38% (n = 220,000). compound fluorescence 488/530 nm, flow cytometry; hits give high values. AID 1775. fluorescence (KMESF) at 10 µM; in the data active means fluorescence above about 47
# RGS4-Gao HTS = regulators of human RGS4-Galphao interaction; shares compounds with RGS16-Gao; multiplexed bead flow cytometry, RGS–Galpha-o binding; RGS4–Galpha-o binding response, % at 10 µM; actives 99% (n = 1,600);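 further: fluorescently labeled Galpha-o bound to GDP with aluminium fluoride binding biotinylated RGS beads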
# Biotin-avidin = interferes with biotinylated probe binding to avidin beads; shares compounds with RGS16-Gao; streptavidin beads, fluorescein-biotin binding, flow cytometry; inhibition, % at 10 µM; 1,700 tested, under 10 active; AID 1783;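 active means inhibition above 50%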;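 further: median green fluorescence of gated singlet beads compared with DMSO control wells; 0% = DMSO wells and 100% = complete loss of bead fluorescence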
# RGS8-Gao confirm = RGS8-Galphao interaction regulation, single point confirmation; actives 3% (n = 1,700); bead-based flow cytometry RGS8-Galphao binding, fluorescence; actives lie on both sides; binding response (% of control), % at 10 µM; shares compounds with RGS16-Gao; in the data active means binding response below about 72% or above about 130%; inactive means in between;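 further: Galphao activated as GDP AlF4 complex before binding bead RGS8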
# RGS7-Gao confirm = confirmation of regulators of human RGS7-Galphao interaction. actives 7.8% (n = 1,700). shares compounds with RGS16-Gao. bead-based flow cytometry RGS7-Galphao binding; actives lie on both sides. response (percent of control binding), % at 10 µM. AID 1837; in the data active means response below about 75% or above about 130%; inactive means in between;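 further: fluorescent Galphao activated with GDP and aluminum fluoride binding bead-coupled RGS7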
# RGS16-Gao single = confirmation of regulators of human RGS16-Galphao interaction; shares compounds with RGS16-Gao; bead-based flow cytometry, RGS16-Galphao binding; actives lie on both sides; response (% of control binding), % at 10 µM; actives 4% (n = 1,700); AID 1838; in the data active means response below about 74% or above about 130%; inactive means in between;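 further: Galphao activated as the GDP aluminium fluoride complex binding bead-coupled RGS16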
# RGS4-Gao confirm = confirmation of regulators of human RGS4-Galphao interaction; shares compounds with RGS16-Gao; RGS4-Galphao binding, multiplexed bead flow cytometry; actives lie on both sides; binding response (% of control), % at 10 µM; actives 4% (n = 1,700); AID 1840; in the data active means binding response below about 74% or above about 130%; inactive means in between
# RGS19-Gao single = RGS19-Galphao interaction regulation, single point confirmation; shares compounds with RGS16-Gao; bead-based flow cytometry RGS19-Galphao binding; actives lie on both sides; response (percent of control binding), % at 10 µM; actives 5% (n = 1,700); AID 1841; in the data active means response below about 50% or above about 160%; inactive means in between;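 further: 100% = no compound control and 0% = blank background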
# * marks the source's active call; other numbers are inactive results; ? = inconclusive; . = not tested or not shown; [ ] = dose if it differs, or a comment. A selection: hits, their analogues and other compounds. The true share with any hit is near 1.2%. Unless noted, how the calls were made is not given here.
SMILES,RGS16-Gao,GSH fluor,RGS7-Gao,RGS8-Gao,RGS4-Gao reg,Avidin fluor,RGS4-Gao HTS,Biotin-avidin,RGS8-Gao confirm,RGS7-Gao confirm,RGS16-Gao single,RGS4-Gao confirm,RGS19-Gao single
O=C(NC(Cc1ccccc1)C(=O)O)/C(=C/c1ccco1)NC(=O)c1cccc(Br)c1 (stereo unspecified),108,22,102,103,101,15,.,.,.,.,.,.,.
CCC(=O)NC1=C(NC(C)c2ccccc2)C(=O)c2ccccc2C1=O (stereo unspecified),104,26,107,107,109,4,.,.,.,.,.,.,.
O=c1c2ccccc2sn1-c1ccccc1,-5.3*,15,91,18*,78,6,78*,-2,25*,85,0.1*,78,-0.4*
CCOC(=O)c1ccc[n+](C(C)C(=O)c2ccc(-c3ccccc3)cc2)c1 (stereo unspecified),101,10,99,99,98,3,.,.,.,.,.,.,.
Cc1[nH]c2ccccc2c1C(c1ccncc1)N1CCN(c2ccccc2F)CC1 (stereo unspecified),101,10,160*[activator],93,119,92*,119*,1,101,101,101,101,100
OCC(O)C(O)C(O)C(O)c1nc2ccccc2[nH]1 (stereo unspecified),95,12,?,96,97,11,.,.,.,.,.,.,.
CC1(C)CC(=O)C2=C(C1)OC1=C(C(=O)CC(C)(C)C1)C2(C)C,99,5,100,100,98,15,.,.,.,.,.,.,.
CCN(CC)Cc1c(-c2ccccc2)[nH]c2ccc(C)cc2c1=O,409,36,104,142*[activator],110,2,110*,-3,107,100,107,102,91
CCOc1ccc(C(=O)NCC(=O)N2CCc3ccccc3C2)cc1OCC,107,71,101,101,98,12,.,.,.,.,.,.,.
OCCN1CCN(c2cc(C(F)(F)F)nc3c(F)cccc23)CC1,-6.6*,.,?,11*,-9.0*,-1,.,0,102,100,103,100,107
CCOc1ccc(C(=O)N[C@H](C(=O)Nc2cccc(S(=O)(=O)N3CCCCC3)c2)C(C)C)cc1,4.6*,7,88,80,90,4,90*,1,103,100,98,102,93
Cc1c(Cl)cccc1NC(=S)NC(=O)CCN1C(=O)c2ccccc2C1=O,61,5,47*,62,49*,0,.,0,108,104,111,106,106
CCOC(=O)CC(=O)CSc1ncnc2c1nnn2-c1ccc(OC)cc1,91,15,94,99,90,9,.,.,.,.,.,.,.
Cc1cc(C)cc(Nc2cnn(C34CC5CC(CC(CC(=O)O)(C5)C3)C4)c(=O)c2Cl)c1,.,33,.,.,91,.,.,2,103,105,102,102,100
O=C(CSc1nncn1-c1ccccc1)NC1CCCc2ccccc21 (stereo unspecified),23*,11,94,69,92,0,92*,-2,101,95,100,99,79
O=C(CSc1nc(O)cc(=O)[nH]1)N1c2ccccc2CCc2ccccc21,99,.,?,103,99,8,.,.,.,.,.,.,.
C=CSc1sc(Cl)c(N(CC)CC)c1[N+](=O)[O-],97,12,?,97,95,11,.,.,.,.,.,.,.
CC1C(=O)CC(c2ccccc2)NC1c1ccccc1 (stereo unspecified),407*[activator],10,106,125,117,12,117*,-1,101,103,100,103,102
CCc1cccc(C)c1NC(=S)N(CCOC)C(C)c1ccco1 (stereo unspecified),101,.,?,100,96,10,.,.,.,.,.,.,.
CN(Cc1ccc(F)cc1)C(=O)c1ccc2c(c1)NC(=O)CS2,104,24,171*[activator],99,116,65*,116*,2,100,97,98,99,94
N#CC1=C(N)Oc2n[nH]c(-c3cccs3)c2C1c1ccccc1C(=O)O (stereo unspecified),102,19,104,101,105,9,.,.,.,.,.,.,.
Cc1ccccc1-n1c(SCC(=O)c2c(N)n(C)c(=O)n(C)c2=O)nc2sc3c(c2c1=O)CCCC3,22*,10,89,68,88,1,88*,3,103,106,105,103,93
Cc1cc(NC(=O)CSc2nnc(-c3ccco3)o2)no1,.,44,96,102,100,.,.,4,95,80,89,86,71
CCO[C@@H]1OC(C(=O)N2CCN(Cc3ccc4c(c3)OCO4)CC2)=C[C@H](c2csc3ccccc23)[C@H]1CCCO,101,17,100,101,104,7,.,.,.,.,.,.,.
CCCCOCCCNC1=NCCCCC1,-11*,10,90,86,87,13,87*,.,.,.,.,.,.
O=C(O)/C=C/c1ccccc1Oc1ccccc1,184,30,154*[activator],138,162*[activator],88*,.,0,98,96,98,96,97
O=C(NCCN1CCOCC1)c1cccn2c(=O)c3c4c(sc3nc12)CCCC4,100,.,?,100,100,6,.,.,.,.,.,.,.
CCCCNC(=O)/C=C/c1ccc(S(=O)(=O)Nc2ccc(OC)cc2)cc1,101,14,?,100,102,7,.,.,.,.,.,.,.
O=C(NNc1c(Cl)cccc1Cl)c1cccs1,101,.,?,100,102,8,.,.,.,.,.,.,.
COc1ccc(CNC(=O)CN(CC2CCCO2)C(=O)CNS(=O)(=O)c2ccccc2)cc1 (stereo unspecified),122,4,209*[activator],86,129,171*,129*,2,102,100,100,101,86
